# Shown are actives, neighbours in structure and some others; about 22% of the full set was active somewhere.
# CYP2C19 inhib – blocks human cytochrome P450 2C19; P33261; CYP2C19 Supersomes, luciferin-H EGE luminescence, 30 min; inhibition, % at 5 µM; actives 21% (n = 96,000);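 active = CYP2C19 inhibition above a set limit at 5 µM in the primary screen, cut at about 50% in these data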;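 also: plate controls were negative control wells for no effect and 2.5 mM tranylcypromine positive control for full effect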
# Target sequence (P33261 whole entry, looked up): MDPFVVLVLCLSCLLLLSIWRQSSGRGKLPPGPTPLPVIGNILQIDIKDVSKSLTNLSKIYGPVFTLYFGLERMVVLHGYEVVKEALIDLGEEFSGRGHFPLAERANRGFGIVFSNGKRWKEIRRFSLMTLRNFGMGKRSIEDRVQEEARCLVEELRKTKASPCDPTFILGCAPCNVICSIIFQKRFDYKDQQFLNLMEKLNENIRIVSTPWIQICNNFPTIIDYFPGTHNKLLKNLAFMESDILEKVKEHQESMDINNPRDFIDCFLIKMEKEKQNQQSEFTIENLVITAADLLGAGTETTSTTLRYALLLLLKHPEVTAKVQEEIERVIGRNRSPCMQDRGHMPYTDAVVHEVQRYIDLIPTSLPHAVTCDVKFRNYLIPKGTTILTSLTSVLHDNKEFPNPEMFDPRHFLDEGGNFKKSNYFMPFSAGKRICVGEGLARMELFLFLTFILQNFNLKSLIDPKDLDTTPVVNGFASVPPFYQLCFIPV
# CYP2C19 act – increases human CYP2C19 enzyme activity. recombinant CYP2C19, luciferin-H EGE luminescence; stronger effect = higher value; 0 = fully inhibited enzyme, 1 = untreated enzyme. 96,000 tested, under 10 active. activation factor at 5 µM. AID 1025;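 active = activation factor of at least 2 at 5 µM in the primary screen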;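 also: 0 = wells with 2.5 mM tranylcypromine and 1 = vehicle-only wells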
# CYP2C9 activ – activators of human CYP2C9 | actives 1.4% (n = 96,000) | activation factor at 5 µM | AID 1024 | P11712 | recombinant CYP2C9, luciferin-H conversion, luminescence; stronger effect = higher value; factor 1 = untreated enzyme, 0 = blocked;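 active = activation factor of 2 or more for CYP2C9 at a 5 µM dose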;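 also: 0 = sulfaphenazole-blocked wells and 1 = vehicle-only wells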
# F-actin modifier – modifiers of cytoskeleton assembly; inhibition, % at 2 µM; HUVEC TNFa F-actin phalloidin imaging, high content; actives 0.18% (n = 91,000); AID 836;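 active = inhibition above the batch mean plus 3 SD and confirmed as a hit by visual image inspection, cut at about 30% in these data, passing the limit was not always enough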
# CYP2C9 inhib – inhibitors of human CYP2C9; inhibition, % at 5 µM; P11712; CYP2C9 Supersomes, luciferin-H conversion, luminescence; actives 20% (n = 96,000); AID 777;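 active = blocking of liver enzyme CYP2C9 beyond about 50% at 5 µM, limit read from the data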
# E-sel TNF inh – TNF alpha driven E-selectin expression inhibition; actives 0.71% (n = 120,000); AID 1246; inhibition, % at 2 µM; HUVEC TNFa-induced E-selectin immunofluorescence, high content;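 active = inhibition above the batch mean plus 3 SD, and confirmed as a hit on visual image review, cut at about 43% in these data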;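 also: 0% = TNF-stimulated DMSO wells and 100% = unstimulated control wells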
# Numbers without * were called inactive; / = no result shown.
SMILES,CYP2C19 inhib,CYP2C19 act,CYP2C9 activ,F-actin modifier,CYP2C9 inhib,E-sel TNF inh
CC(C)(C)c1ccc(S(=O)(=O)NCC(=O)Nc2sc3c(c2C(N)=O)CCCC3)cc1,6,0.9,0.4,-10,55*,-11
Cc1cc(NC(=O)CSc2nc(C(C)C)nc3ccccc23)no1,17,0.8,0.5,8,49,-3
COc1ccc(NC(=O)CSc2ncnc3c2cnn3CCc2ccccc2)cc1,/,/,/,-13,/,-25
COCCCNS(=O)(=O)c1ccc(OC)c(Cl)c1Cl,88*,0.1,3.7*,1,-268,-1
O=C(Cc1ccc(F)cc1)NCCc1ccc(F)cc1,65*,0.3,0.5,/,52*,4
CCC(=O)Nc1cccc(-c2nnc(SCC(=O)NCc3ccco3)n2C)c1,-14,1.1,1.2,44,-18,-7
CCOc1cc2c(C#N)c(N3CCCCC3)nc(N)c2c(N)n1,62*,0.4,0.1,/,90*,4
CN1CC2(C)CN(C(c3ccccc3)c3ccccc3)CC(C)(C1)C2O (stereo not drawn),-16,1.2,1,/,-1,/
CN(C)S(=O)(=O)N(CC(=O)Nc1ccc(F)c(F)c1)c1ccccc1,28,0.7,0.4,19,56*,-12
CN(C(=O)c1cnc(N2CCN(c3ncccn3)CC2)c2ccccc12)c1ccc(Cl)cc1,88*,0.1,0.3,7,70*,21
CCOc1ccc(C2NC(=O)c3n[nH]c(C)c32)cc1 (stereo not drawn),69*,0.3,1.1,4,-8,/
Cc1sc2ncnc(SC(C)C#N)c2c1C (stereo not drawn),/,/,/,/,/,-27
CCc1nnc2sc(-c3cc(-c4ccccc4)nc4ccccc34)nn12,8,0.9,0.7,-14,29,-6
CCCN1CCCc2cc(CN)ccc21,90*,0.1,0.2,54,84*,7
Cc1ccc(C)c(NC2=CC(=O)CC(C)(C)C2)c1C#N,12,0.9,1,20,-4,-11
CCCn1nnc(NC(=O)COc2ccc(Cl)cc2)n1,30,0.7,0.9,-2,10,10
COc1ccc(OC(=O)c2cccc([N+](=O)[O-])c2)c(C(=O)/C=C/c2cccs2)c1,62*,0.4,0.3,/,75*,9
COc1ccc(-n2nc(C(=O)NCC(=O)NCc3ccco3)c3ccccc3c2=O)cc1,9,0.9,0.4,-9,62*,/
Cc1nn(C)cc1CNC(=O)C1C2CCC(C2)C1C(=O)O (stereo not drawn),/,/,/,/,/,9
CC(=O)c1cccc(NC(=O)N2CCCC2C(=O)Nc2ccccc2C)c1 (stereo not drawn),4,1,0.4,-16,56*,-13
Cc1cc(C)c(NC(=O)C(=O)NCc2ccco2)c(C)c1,/,/,/,/,/,-31
COc1ccc(S(=O)(=O)Nc2ccc(CC#N)cc2)cc1,100*,0,0.2,-2,85*,-23
Cc1nc2ncnn2c(C)c1CCC(=O)NC(C)CCc1ccco1 (stereo not drawn),-8,1.1,0.7,-33,33,-15
CC1(C)OC(=O)CC1C(=O)NCc1ccccc1 (stereo not drawn),-17,1.2,1.2,-4,-18,3
CCC(=O)Nc1cccc(NC(=S)NC(=O)c2ccccc2Cl)c1,28,0.7,2.5*,0,-154,10
SMILES,CYP2C19 inhib,CYP2C19 act,CYP2C9 activ,F-actin modifier,CYP2C9 inhib,E-sel TNF inh
Cc1cccc(C)c1NC(=O)N1CCCC1C(=O)Nc1ccc(-n2cnnn2)cc1 (stereo not drawn),/,/,/,/,/,-15
O=C(Nc1ccc(O)cc1C(=O)O)c1cccc(Br)c1,10,0.9,0.5,/,48,10
O=C(NCC(=O)N1CCN(c2ncccn2)CC1)c1cccs1,59*,0.4,0.5,4,48,8
CC1(C)CC2CC(C)(CN2S(=O)(=O)c2cccc(N)c2)C1 (stereo not drawn),/,/,/,-13,/,-1
CC(C)C1NC(=S)N(Cc2ccccc2)C1=O (stereo not drawn),58*,0.4,0.9,-4,14,-61
COc1ccc(OCCC(=O)NCc2ccccc2)cc1,51*,0.5,1,8,-3,-38
Cc1ccc(NC(=O)CSC2=C(C#N)C(c3ccc4c(c3)OCO4)CC(=O)N2)cc1C (stereo not drawn),/,/,/,/,/,-22
Cc1cccc(OCC(=O)N(C)CCc2ccccn2)c1,68*,0.3,0.9,1,13,10
CC1CN(CC(O)COc2ccccc2C(C)(C)C)CC(C)O1 (stereo not drawn),35,0.6,1,-6,2,-2
Cc1cc(C(=O)N2CCN(C(=O)C3CCCO3)CC2)no1 (stereo not drawn),2,1,1,4,-1,-24
O=C(CCCCn1c(=O)c2ccccc2n(CC(=O)Nc2ccc(F)cc2)c1=O)NCc1ccco1,55*,0.4,0.2,/,81*,-11
Clc1ccc(OCCn2c(-c3ccco3)nc3ccccc32)cc1,59*,0.4,0.4,-14,56*,8
C/C(NC(=O)c1cccc(F)c1)=C1/C(=O)C[C@@H]2[C@H]1C2(C)C,37,0.6,0.9,-3,8,-27
Cc1ccc(-c2cc(-c3ccc(C)o3)nc(N)c2C#N)cc1,10,0.9,0.7,3,28,-37
CCNC(=O)CN(Cc1ccccc1)S(=O)(=O)c1ccccc1,42,0.6,0.6,-14,38,/
O=C(COc1ccccc1O)Nc1ccc(Cl)cc1,88*,0.1,0.4,/,60*,/
Cc1oc(C)c2c(=O)ccc3c(c12)OC(N)=C(C#N)C3c1ccc(F)cc1 (stereo not drawn),50*,0.5,0.7,/,35,-18
COc1ccccc1NS(=O)(=O)c1ccc(Br)s1,92*,0.1,0.9,12,6,-7
Cc1ccc(S(=O)(=O)N2CCC(c3nc4c(nnn4Cc4ccccc4)c(=O)[nH]3)CC2)cc1,/,/,/,/,/,-39
COc1ccc(-c2cc(C(=O)NCCN3CCOCC3)c3ccccc3n2)cc1,24,0.8,0.5,24,52*,-1
Cc1ccc(-n2ncc3c(NCCCn4ccnc4)ncnc32)c(C)c1,73*,0.3,0.2,/,80*,/
COc1cc(NC(=O)NCc2ccncc2)cc(OC)c1OC,62*,0.4,0.3,/,67*,/
O=C(O)CNc1nc(Cl)ccc1[N+](=O)[O-],6,0.9,0.9,-27,5,-9
CC(C)OC(=O)c1cc(C(=O)c2cc(F)ccc2O)coc1=N,85*,0.1,0.3,12,73*,11
Cc1cc(S(=O)(=O)NCc2ccco2)c(C)s1,21,0.8,1.1,7,-11,13
O=c1cc(-c2ccccc2)[nH]c2nc3ccccc3n12,61*,0.4,0.2,-7,76*,-13
CC1(C)Cc2cccc(OCC(=O)Nc3cccnc3Cl)c2O1,98*,0,2.2*,12,-116,-22
OCCOCCOCCn1c2ccccc2c2ccccc21,82*,0.2,0.7,38,29,/
Cc1cccc(C(C)(C)C)c1OCCn1ccnc1,98*,0,0.3,-11,66*,-1
COc1ccc(-n2c(=O)c3ccccc3n(CC(=O)Nc3cccc(OC)c3)c2=O)cc1,/,/,/,/,/,-30
